HT1080NT lethal: qHTS for induction of synthetic lethality in tumor cells producing 2HG: qHTS for the HT-1080-NT fibrosarcoma cell line; AID 686970, 2013; HT-1080-NT fibrosarcoma viability, CellTiter-Glo ATP luminescence, 48 h; Potency, µM (top dose mostly 46.1 µM), for inactives: top-dose activity, negative = less viability, most hits filed as cytotoxic; 360,000 tested, 1.6% active;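 note: NT is the 2HG producing partner of a matched IDH1 knockdown line; 0% = DMSO-treated cells and -100% = media-only wells without cells; nearly all actives have a fitted effect of over 55% in size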
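A 48-hour cytotoxicity screen used HT-1080-NT cells plated 2 hours before compound delivery. ATP-based CellTiter-Glo luminescence measured viability, normalized to DMSO and no-cell controls.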
KB-V1 MDR tox: qHTS assay for MDR1-selective chemotherapeutics: Primary screen using the drug-selected MDR subline cells KB-V1. KB-V1 MDR cells viability, CellTiter-Glo, 72 h. Potency, µM (doses to about 46.1 µM), usual class: cytotoxic. 400,000 tested, 3.4% active. AID 1347076, 2019; note: % is set by controls: 0 for no effect and ±100 for the full control effect; nearly all actives have a fitted effect of over 60% in size
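KB-V1, DMEM (no phenol red) + 10% FBS; cpd pin-transferred, titration series; 72 h, 37 degrees C; CellTiter-Glo, luminescence. Data normalized, curve-fit.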
SW480 rereplic: A quantitative high throughput screen for small molecules that induce DNA re-replication in SW480 colon adenocarcinoma cells. SW480 DNA re-replication, Hoechst DNA content imaging, 48 h. Potency, µM (highest dose often 46.1 µM), without a hit: top-dose re-replication activation, actives largely listed as activators. 340,000 tested, 1.8% active. AID 624297, 2012; note: % of control where 0% means no effect; nearly all actives have a fitted effect of over 55% in size
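Hoechst fluorescence of nuclei (405 nm excitation, 500-530 nm emission) measured by plate-scanning imager after 48 hr compound exposure at 37 C; re-replication scored as increased number of nuclei with elevated intensity.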
MCF10A rereplic: A quantitative high throughput screen for small molecules that induce DNA re-replication in MCF 10a normal breast cells | MCF 10A DNA re-replication, Hoechst nuclear intensity, 48 h | Potency, µM (top dose mostly 46.1 µM), inactives show at the top dose activity, positive = re-replication, actives largely listed as activators | 350,000 tested, 2.9% active; note: % of control where 0% means no effect; nearly all actives have a fitted effect of over 50% in size
KB-3-1 cytotox: qHTS assay for MDR1-selective chemotherapeutics: Primary screen using the parental adenocarcinoma cell KB-3-1; KB-3-1 viability, CellTiter-Glo ATP luminescence, 72 h; Potency, µM (doses to about 46.1 µM), most hits filed as cytotoxic; 400,000 tested, 1.4% active; note: % is set by controls: 0 for no effect and ±100 for the full control effect; nearly all actives have a fitted effect of over 60% in size
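72 h, 37 °C compound treatment of KB-3-1 parental cells; CellTiter-Glo added, 10 min, luminescence read. Data corrected against DMSO-only plates and normalized before curve fitting.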
HT1080 IDH1KD tx: qHTS for induction of synthetic lethality in tumor cells producing 2HG: qHTS for the HT-1080-IDH1KD cell line | HT-1080 IDH1 knockdown viability, ATP luminescence, 48 h | Potency, µM (top dose mostly 46.1 µM), without a hit: at the highest dose activity, negative = toxicity, hits mostly cytotoxic | 360,000 tested, 2% active;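 note: 0% = DMSO wells and -100% = cell-free medium wells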
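IDH1KD HT-1080 cells, 750/well, RPMI + 5% FBS; compound pinned after 2 h settling; 48 h, 37 °C; CellTiter-Glo luminescence; % activity normalised to DMSO and no-cell wells; curves fitted, classed by r2 and efficacy.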
The depositor's hits bear a star; i = inactive; u = inconclusive; x = no result given. An excerpt weighted towards active compounds, which were near 7.9% of everything screened. Calls come from the whole dose curve; as a rule, active = well fitted curve in the direction sought with a large enough effect; inconclusive = small, poorly fitted or top-dose-only effect, or another doubt; inactive = no such curve, though single readings can be large; an effect the other way counts as inactive or inconclusive. Potency is the fitted concentration of half-maximal effect.

SMILES | HT1080NT lethal | KB-V1 MDR tox | SW480 rereplic | MCF10A rereplic | KB-3-1 cytotox | HT1080 IDH1KD tx
COc1cc(OC)c(NC(=O)c2cc3ccccc3cc2O)cc1Cl | -11.1% | u | 25.6% | 20.6µM* | u | -8.7%
CN(C(=O)c1cccc(NC(=O)C2CCCN(C(=O)OC(C)(C)C)C2)c1)C1CCC1 (configuration not stated) | -4.5% | i | 10.3% | u | u | -3.9%
Cc1cc(C(=O)NNc2ccc(Cl)cc2)no1 | 2.31µM* | i | 11.4% | 7.31µM* | u | 2.59µM*
CC1(C)COCN1S(=O)(=O)c1ccc(C(=O)Nc2nnc(-c3ccc(Cl)s3)o2)cc1 | u | i | u | u | u | 2.82µM*
Fc1ccc(-n2cc(-c3ccccc3)c3c(=S)nc[nH]c32)cc1 | -28.9% | i | -0.7% | -1.4% | 18.4µM* | u
CC1=C(C(=O)OCCNC(=O)c2cccnc2)C(c2cccc([N+](=O)[O-])c2)C(C(=O)OCCN(C)C)=C(C)N1 (configuration not stated) | 8.1% | u | -45.9% | 13.3% | i | 9.7%
O=C(CN1CCC(n2nnc3cc(F)ccc32)CC1)NC1CC1 | 8.5% | u | -4.0% | 1.2% | i | 13.2%
Cc1cc2c(NCCc3ccccc3)ncnc2s1 | -23.5% | i | -3.5% | 0.4% | i | u
CCCCS(=O)(=O)/C=C\C1C2C=CC(C2)C1S(=O)(=O)CCCC (configuration not stated) | -3.9% | i | 6.1% | 11.3% | i | -1.1%
COc1cccc(NC(=O)CN2C(=O)NC(Cc3c[nH]c4ccccc34)C2=O)c1 (configuration not stated) | 11.7% | i | -5.9% | 8.0% | i | 1.1%
Cc1ccc(C)c(S(=O)(=O)Nc2ccc3scnc3c2)c1 | u | i | u | u | i | 11.6µM*
CCCCCCOC(=O)Nc1ccc(S(=O)(=O)Nc2cccc([N+](=O)[O-])c2)cc1 | -0.6% | 20.6µM* | -3.3% | u | i | -0.3%
C(=N\Nc1ncnc2ccccc12)/c1ccccc1 | 23.1µM* | u | u | 0.9% | i | u
Cc1ccsc1/C=N\Nc1cn[nH]c(=O)c1Cl | 9.4% | 2.59µM* | -18.6% | u | 4.61µM* | -0.8%
Cc1ccc(NC(=O)c2nn(C34CC5CC(CC(C5)C3)C4)cc2[N+](=O)[O-])cc1 | 0.9% | i | -10.7% | u | i | -20.2%
Cc1cc(NC(=O)c2cccc(S(=O)(=O)N3c4ccccc4CC3C)c2)no1 (configuration not stated) | u | i | u | 14.1% | i | u
CCCc1cc(C(=O)N(C)CC(=O)Nc2ccc(OCC)c(OCC)c2)sc1C | -5.7% | u | -9.9% | 0.461µM* | u | -3.0%
c1ccc(-c2cn3nc(-c4ccccc4)sc3n2)cc1 | 0.3% | i | -1.9% | 4.1% | i | 6.9%
CC1CCCN(CCC(=O)Nc2ccc(Br)cc2)C1 (configuration not stated) | u | u | -3.4% | 3.2% | i | u
O=C(CSc1ccccc1Cl)NC1CCCc2ccccc21 (configuration not stated) | 9.0% | i | -1.5% | -3.0% | i | -0.3%
CCc1ccc(OCC(=O)N/N=C(\C)c2ccc(OC(F)F)cc2)cc1 | 21.3% | i | -0.6% | -1.2% | i | -1.2%
